In paper PMC4336329 (PLoS ONE, 2015):
About 14,000 (4.5%) of roughly 310,000 compounds showed an effect of 50% or more. Effects have a minus sign here. For the sample, strong results were picked, then their nearest neighbours and some compounds at random.

target: human ether-à-go-go-related gene (hERG) potassium channel (human, UniProt Q12809); test: primary screen, population patch clamp on CHO cells stably expressing hERG; higher = less effect of the substance
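Further: peak tail current of the secondary pulse compared with the same well before compound.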

Sequence of human ether-à-go-go-related gene (hERG) potassium channel (Q12809 whole entry, looked up): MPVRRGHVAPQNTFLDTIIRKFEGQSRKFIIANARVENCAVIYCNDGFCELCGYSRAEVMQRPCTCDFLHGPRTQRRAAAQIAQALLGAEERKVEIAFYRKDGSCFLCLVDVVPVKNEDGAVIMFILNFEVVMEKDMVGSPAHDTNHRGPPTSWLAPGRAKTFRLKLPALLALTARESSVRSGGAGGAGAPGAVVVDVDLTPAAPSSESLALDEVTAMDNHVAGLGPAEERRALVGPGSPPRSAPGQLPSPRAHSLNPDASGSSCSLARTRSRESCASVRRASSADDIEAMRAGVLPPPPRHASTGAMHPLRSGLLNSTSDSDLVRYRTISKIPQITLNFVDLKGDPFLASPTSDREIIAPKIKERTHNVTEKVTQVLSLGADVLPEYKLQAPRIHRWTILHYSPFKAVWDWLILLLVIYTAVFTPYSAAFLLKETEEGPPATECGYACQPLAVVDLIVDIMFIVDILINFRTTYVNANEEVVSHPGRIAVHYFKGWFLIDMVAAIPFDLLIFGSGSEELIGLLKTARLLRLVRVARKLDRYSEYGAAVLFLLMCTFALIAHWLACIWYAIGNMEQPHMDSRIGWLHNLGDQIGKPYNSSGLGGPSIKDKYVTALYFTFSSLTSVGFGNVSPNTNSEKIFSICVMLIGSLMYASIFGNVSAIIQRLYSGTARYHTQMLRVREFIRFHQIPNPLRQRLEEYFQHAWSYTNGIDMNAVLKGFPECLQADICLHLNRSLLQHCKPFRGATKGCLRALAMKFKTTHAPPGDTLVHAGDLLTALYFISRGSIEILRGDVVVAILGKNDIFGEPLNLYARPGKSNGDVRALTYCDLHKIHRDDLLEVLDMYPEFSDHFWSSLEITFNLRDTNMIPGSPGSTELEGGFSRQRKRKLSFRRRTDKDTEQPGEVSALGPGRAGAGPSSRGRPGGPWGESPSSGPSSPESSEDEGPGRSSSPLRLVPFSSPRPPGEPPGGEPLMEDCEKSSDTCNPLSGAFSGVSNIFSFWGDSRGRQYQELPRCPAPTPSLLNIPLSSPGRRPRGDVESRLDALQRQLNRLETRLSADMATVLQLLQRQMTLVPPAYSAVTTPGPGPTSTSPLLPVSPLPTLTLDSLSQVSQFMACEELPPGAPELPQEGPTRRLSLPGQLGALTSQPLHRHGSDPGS

SMILES | hERG current change (%, negative = inhibition) at 10uM [%]
CCN(Cc1nc(-c2ccc(OC)c(OC)c2)no1)C(=O)c1ccc2c(c1)OCO2 | 5.32
CN(CC(CC(=O)Nc1nncs1)c1ccccc1)S(=O)(=O)c1ccc(Br)cc1 (stereo not shown) | -55.4
CCN1C(=O)NC(=O)/C(=C\c2ccc(N3CCOCC3)cc2OC)C1=O | 13.7
O=C(Nc1ccccc1N1CCN(C(=O)c2ccccc2)CC1)c1cc(Br)ccc1Cl | -55.6
CC(C)Cc1nnc(NC(=O)CCC(=O)N2CCC3(CC2)OCCO3)s1 | 12.3
CCOC(=O)C1=C(N)Oc2cc(C)[nH]c(=O)c2C1c1ccncc1 (stereo not shown) | 11.9
CC(=O)c1ccc(NC(=O)Nc2ccc(Br)cc2C)cc1 | 22.3
O=C(NCc1ccc2c(c1)OCO2)c1cc(-c2ccncc2)nc2ccccc12 | -67
COc1cc(CC2(CCc3ccncc3)C(=O)N(C)C(=O)N(C)C2=O)cc(OC)c1OC | -8.33
Cl.OCCN1CCN(CC/C=C2/c3ccccc3Sc3ccc(Cl)cc32)CC1 | -68.8
COc1cccc(OC)c1C(=O)Nc1ccccc1C(=O)N1CCOCC1 | 5.4
O=C(CCn1cccn1)Nc1ccc(-c2ccno2)cc1 | 14.4
O=[N+]([O-])c1ccc2c(c1)nc1n2CCN(c2ccccc2)C1 | -26.1
O=C(NCCc1ccco1)C(=O)NCC1OCCCN1S(=O)(=O)c1ccccc1 (stereo not shown) | -1.76
O=C1OC(c2ccc(Br)cc2)=N/C1=C\c1ccco1 | 26.3
CCc1cccc(OCCCCN(CC)CC)c1 | -37.9
O=C(CN1CCCCCC1)Nc1cccc(NC(=O)CN2CCCCCC2)c1 | 13
OCCC1CN(Cc2cc(F)ccc2-n2cccn2)CCN1C1CCCC1 (stereo not shown) | -29
O=C(Cc1cccs1)N/N=C/c1ccccn1 | -7.62
CC1CCCCC1NC(=O)COn1nnc2ccc(Cl)cc21 (stereo not shown) | -14.3
CCCCNC(=O)CC1NCCNC1=O (stereo not shown) | 22
COc1ccc(CCNC(=O)C2CCCN(S(=O)(=O)c3cccc4nonc34)C2)cc1OC (stereo not shown) | 10.5

SMILES | hERG current change (%, negative = inhibition) at 10uM [%]
O=C(Nc1nc2ccccc2[nH]1)c1ccc(F)c(S(=O)(=O)N2CCOCC2)c1 | -50.3
COc1ccc(-c2nnc(SCC3CCCO3)n2C)cc1 (stereo not shown) | 0.931
CCN(CC(=O)NCc1cccs1)C(=O)/C=C/c1ccc(OC)c(OC)c1 | -23.5
C[C@@H](O)c1nc2ccccc2n1N | 9.12
Clc1ccc(SCCn2ccnc2)cc1 | -1.48
COc1ccc(N2CCN(c3ncnc4scc(-c5ccccc5)c34)CC2)cc1 | 18.6
O=C(NN=C1CCCCC1)Nc1ccccc1Cl | 3.82
C=C[C@]1(C)C=C2CCC3[C@](C)(CCC[C@@]3(C)C(=O)O)C2CC1 (stereo partly shown) | 13.3
COCCNC(=O)C1CC(=O)N(c2ccc(OC)cc2)C1c1ccc(OC)cc1 (stereo not shown) | 9.03
COc1ccc(Nc2nccc(OC)c2C#N)cc1 | -38.8
O=C(O)c1ccccc1OC(C(=O)Nc1cc(Cl)cc(Cl)c1)c1ccccc1 (stereo not shown) | 13.5
O=c1ccc2ccccc2n1Cc1cccc(F)c1 | 9.61
O=C(Cn1cnc2ccccc21)OCC(=O)N1CCCc2ccccc21 | 8.8
CNC(=O)Nc1ccc(C2SCCS2)cc1 | 7.02
c1ccc(-c2ccc3nnnn3n2)cc1 | 5.72
CCCn1c(N)c(C(=O)CN(C)CC(=O)Nc2ccc(F)cc2)c(=O)[nH]c1=O | -70.6
CC(=O)c1cccc(OCC(=O)N2CCN(c3ccc(C(F)(F)F)cn3)CC2)c1 | -16.3
CCCc1ccc(-c2cc(C(=O)NN3CCOCC3)c3ccccc3n2)cc1 | -3.8
Cn1nc(-c2ccc(C(=O)NC3CCCCC3)cc2)c2ccccc2c1=O | -52.4
CCN1CCN(CCCN(Cc2cccs2)C(=S)Nc2ccccc2C)CC1 | -54.4
COC(=O)c1ccc(CSc2ccc3nnc(-c4ccccc4)n3n2)o1 | -53.5
